High-throughput results deposited in PubChem BioAssay by National Center for Advancing Translational Sciences (NCATS).
S2 tox – reduces viability in counter-screen for ATXN expression inhibitors. S2 cells (HEK-293 line with an ATXN2-luciferase reporter) viability, CellTiter-Fluor protease fluorescence, 24 h. Potency, µM (top dose mostly 56.7 µM), most hits filed as cytotoxic. actives 0.49% (n = 400,000). AID 651635; further: nearly all actives have a fitted effect of over 40% in size
HT1080-NT tox – kills 2HG-producing HT-1080-NT fibrosarcoma cells. Potency, µM (titrated, usually from 46.1 µM), for inactives: top-dose activity, negative = less viability, usual class: cytotoxic. actives 1.6% (n = 360,000). HT-1080-NT fibrosarcoma viability, CellTiter-Glo ATP luminescence, 48 h. AID 686970;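 further: NT is the 2HG producing partner of a matched IDH1 knockdown line; 0% = DMSO-treated cells and -100% = media-only wells without cells; nearly all actives have a fitted effect of over 55% in size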
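Read-out is CellTiter-Glo luminescence after 10 minutes at room temperature, following 48 hours' compound treatment of HT-1080-NT cells (750 cells/well, RPMI, 5% FBS, 37 degrees C).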
TGFb SMAD3 inh – TGF-b pathway inhibition. HepG2 CAGA-GFP TGF-b/SMAD3 reporter, GFP fluorescence, 18 h; TGF-beta stimulated, 500 pg/mL final. Potency, µM (series often up to 46.1 µM), inactives show at the highest dose activity, negative = inhibition, hits mostly inhibitors. actives 1.2% (n = 410,000). AID 588855; further: on the % scale 0 is the no-effect control and ±100 the full control effect; nearly all actives have a fitted effect of over 65% in size
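Using HEPG2 CAGA-GFP reporter cells at 1000 cells/well, we pinned test compounds, stimulated with recombinant TGF-beta (500 pg/mL final) and measured total well GFP after 18 h.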
HT1080 IDH1KD tx – toxicity to HT-1080 IDH1 knockdown cells (counter line) | HT-1080 IDH1 knockdown viability, ATP luminescence, 48 h | Potency, µM (highest dose often 46.1 µM), for the others: at the highest dose activity, negative = toxicity, hits mostly cytotoxic | actives 2% (n = 360,000) | AID 686971;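 further: 0% = DMSO wells and -100% = cell-free medium wells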
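HT-1080-IDH1KD cells (IDH1 knocked down), 750/well in RPMI with 5% FBS, treated with compound 48 h at 37 degrees C. Viability by CellTiter-Glo luminescence, normalised to DMSO and no-cell wells; concentration-response curves classed.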
ATXN2 expr inh – inhibitors of ATXN2 expression | HEK-293 ATXN2-luciferase reporter, luminescence, 24 h | Potency, µM (titrated, usually from 57 µM), for inactives: at the highest dose activity change, negative = inhibition, usual class: inhibitors | actives 0.72% (n = 360,000); further: on the % scale 0 is the no-effect control and ±100 the full control effect; nearly all actives have a fitted effect of over 55% in size
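ATXN2-luciferase reporter cells (luciferase flanked by upstream and downstream ATXN2 gene portions) were treated 24 h at 37 °C with compounds at up to 57 uM. SteadyGlo luminescence gave expression; GF-AFC fluorescence gave viability.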
HepG2 viability – HepG2 cytotoxicity, counter-screen for TGF-b inhibitors | HepG2 CAGA-GFP viability, ATP luminescence, 18 h | Potency, µM (top dose mostly 46.1 µM), inactives show top-dose activity change, negative = cytotoxicity, usual class: cytotoxic | actives 0.76% (n = 410,000)
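HepG2 CAGA-GFP cells (1000/well, DMEM with 1% FBS) received compound, then TGF-beta at 500 pg/mL final, and were incubated 18 hours at 37 degrees C. Viability was read by CellTiter-Glo luminescence. Media-only wells were set as complete cell-killing and DMSO as no toxicity.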
An asterisk follows results filed as active; i = inactive; ? = inconclusive; . = not tested or not shown; ! = not confirmed by another sample; [ ] = remark or other dose. Rows were chosen to be rich in hits. Some 3.8% of all compounds tested hit in one or more screens of this group. The call rests on the fitted dose curve; in most records, active means well fitted curve in the direction sought with a large enough effect; inconclusive means small, poorly fitted or top-dose-only effect, or another doubt; inactive means no such curve, though single readings can be large; an effect the other way counts as inactive or inconclusive. Potency means the concentration at half of the fitted maximal effect.

SMILES | S2 tox | HT1080-NT tox | TGFb SMAD3 inh | HT1080 IDH1KD tx | ATXN2 expr inh | HepG2 viability
O=C(Cn1sc2ccccc2c1=O)Nc1ccccc1 | . | ? | 18µM* | ? | 35µM* | -94%
CN(CCO)C1=NS(=O)(=O)c2cc([N+](=O)[O-])ccc21 | i | 1% | -4% | -17% | -10% | -25%
CCN(CC)S(=O)(=O)c1ccc(C(=O)Nc2nnc(-c3ccco3)o2)cc1 | i | -26% | -8% | ? | . | -46%
COCCN(CC(=O)NC1CCCCC1)C(=O)/C=C/C(=O)c1ccc(OC)cc1O | . | 23µM* | ? | ? | ? | 13µM*
CC1=C(C(=O)Nc2ccccc2)C(c2cccnc2)n2nc(SCc3ccccc3Cl)nc2N1 (stereo not drawn) | i | . | 0% | . | 2% | -9%
COc1cc2c(NC3CCN(C)CC3)nc(N3CCCN(C)CC3)nc2cc1OCCCCCN(C)C | . | . | ? | . | . | -22%
O=C(NCCO)c1cn(C2CCCN(Cc3cccc(C(F)(F)F)c3)C2)nn1 (stereo not drawn) | i | . | . | . | . | .
NC(=O)NO | i | 25% | -7% | 12% | 7.7µM*! | -2%
CCC(C)(C)NC(=O)c1ccc(Sc2nncn2C)c([N+](=O)[O-])c1 | i | -8% | 3% | 3% | -24% | 3%
O=c1[nH][nH]c2c1[C@H](CCc1cccc(Cl)c1)O[C@H](C1CC1)C2 | ? | 17% | . | 5% | 9% | .
CC(=O)c1cccc(-c2csc3ncnc(Sc4nnnn4C)c23)c1 | 7.9µM* | . | 6.3µM* | . | 6.3µM* | -89%
O=c1[nH]c2ccc(Cl)cc2c(-c2ccccc2)c1N1CCOCC1 | i | -2% | -1% | 0% | -6% | -39%
Cc1cccc(OCC(O)Cn2c(=N)n(CCN3CCCCC3)c3ccccc32)c1 (stereo not drawn) | . | 10µM* | ? | 11µM* | ? | 11µM*!
O=C(/C=C\c1ccccc1)Oc1cccc2cccnc12 | ? | ? | ? | -23% | . | -1%
COc1cc(Nc2ncc3c(n2)-c2ccc(Cl)cc2C(c2c(F)cccc2OC)=NC3)ccc1C(=O)O | . | . | . | . | 1% | .
CCOc1ccccc1NC(=O)CSC1=Nc2ccccc2C2=NC(CC(=O)NC3CCCCC3)C(=O)N12 (stereo not drawn) | ? | . | -27% | . | 2% | 0%
COc1cc(C(=O)NNC(=O)c2ccc3c(c2)OCCO3)cc(OC)c1OC | i | 0% | 8% | -2% | 2% | 1%
Cc1ccc(NN2C(=O)C=C(c3ccc(Cl)cc3)C2=O)cc1 | . | ? | ? | ? | 25µM* | -54%
CC(=O)C1=CCC(c2ccc(Cl)cc2)N(S(=O)(=O)c2ccccc2C)C1 (stereo not drawn) | ? | ? | ? | 16µM* | -36% | 0%
CC1(O)CC(c2ccc(Cl)cc2)=NN1C(=O)c1ccc(Cl)cc1 (stereo not drawn) | i | -9% | 10µM* | -8% | . | -41%
Cc1ccc2nc(N3C(=O)CNC3=S)sc2c1 | i | ? | 11µM* | 16µM* | ? | -136%
Cc1ccc(SCC(c2ccccc2)N2CCN(CCc3ccccc3)CCC2=O)cc1 (stereo not drawn) | . | . | ? | . | . | -17%
O=C(NCCN1CCOCC1)C1CCN(c2ncnc3c2sc2cccc(F)c23)CC1 | i | 2% | -6% | 7% | -9% | -11%
Cc1cnc(NC(=O)c2cc3c(C)nn(-c4ccccc4)c3s2)s1 | i | 11µM* | -8% | ? | 14% | -10%
COCc1ccc(CN2Cc3cc(Cl)ccc3OC(C)C2)o1 (stereo not drawn) | i | . | . | . | . | .
SMILES | S2 tox | HT1080-NT tox | TGFb SMAD3 inh | HT1080 IDH1KD tx | ATXN2 expr inh | HepG2 viability
CCC1CN(CCNC(=O)c2cc(C)nn2CC)Cc2cc(OC)ccc2O1 (stereo not drawn) | i | . | . | . | . | .
C/C(=C\c1ccccc1)C(=O)NCCN1CCOCC1 | ? | 2% | ? | 3% | . | 1%
Cc1ccc(CSc2nnc(-c3ccc(NC(=O)CCc4ccccc4)cc3)n2C)cc1 | . | . | 3% | . | . | 3%
Cc1cc(C(=O)N/N=C/c2ccc([N+](=O)[O-])cc2)c2ccccc2n1 | i | 18µM* | 0% | 4.6µM* | ? | 54%
CCOC(=O)c1c(NC(=S)N2CCOCC2)sc2c1CCN(C(=O)OCC)C2 | i | 9.2µM* | ? | 12µM* | ? | -95%
Cc1ccc(-n2ncc(C(=O)Nc3cc(Cl)cc(Cl)c3)c2C2CCNCC2)cc1C | ? | ? | ? | 21µM* | . | -110%
CCOc1ccc(-n2c(C)c(C(=O)OC)c3cc(O)ccc32)cc1 | i | -5% | 8% | -1% | -11% | 15%
Cc1cc(Nc2nc(N[C@@H](C)c3ccc(F)cc3)c(C#N)cc2F)n[nH]1 | . | . | . | . | 24µM* | .
O=[N+]([O-])c1ccc(-c2cc3ccccc3[nH]2)cc1 | . | . | -4% | . | . | -16%
Cc1cc(C)c(Cn2c(=O)n(CCCC(=O)NCc3ccc4c(c3)OCO4)c(=O)c3sccc32)c(C)c1 | . | . | -16% | . | . | 3%
CC(=O)N1CCN(C2c3cccc4cccc(c34)C2NS(=O)(=O)c2ccccc2)CC1 (stereo not drawn) | i | 4% | -3% | 1% | 0% | 7%
Cc1noc(C)c1CSc1nc2ccccc2c(=O)n1-c1ccc(F)cc1F | i | ? | 6% | 16µM* | -14% | -9%
COc1ccc(CC(=O)N2CCc3cc(OC)c(OC)cc3C2COc2cc(C)cc(C)c2)cc1OC (stereo not drawn) | i | . | 14µM* | . | 0% | -18%
CCOc1ccccc1CN1CCN(Cc2cc3ccccc3[nH]2)CC1CCO (stereo not drawn) | i | 23µM* | -28% | ? | -17% | -33%
C[N+](C)(CCCCCC[N+](C)(C)C1c2ccccc2-c2ccccc21)C1c2ccccc2-c2ccccc21 | i | . | . | . | . | .
CCOC(=O)c1c(C)[nH]c(C)c1C(=O)COC(=O)/C=C/c1ccc(OC)cc1 | ? | ? | 1% | 15µM* | -13% | 1%
Cc1cc(C)c(OCC(=O)N(Cc2cccc(F)c2)Cc2ccco2)c(C)c1 | . | . | -49% | . | . | 11µM*
COc1ccc(CN2CCN(C(C)=O)CC2)cc1OC1CCN(C(=O)c2ccc3ccccc3n2)CC1 | i | . | . | . | . | .
Cc1ccccc1CN1CCc2nnc(C(C)NC(=O)C3CCN(C)CC3)n2CC1 (stereo not drawn) | i | . | . | . | . | .
CCCN1C(=O)c2ccccc2NC1c1ccc(OC)c(COc2ccc([N+](=O)[O-])cc2)c1 (stereo not drawn) | . | . | -9% | . | . | -9%
